The text below walks through data of PubChem BioAssay (NCATS).

Records with an inconclusive call do not appear. A number with no mark means an inactive call. The source made the active and inactive calls. The call rests on the fitted dose curve; in most records, active means well fitted inhibition curve with a large enough effect; inconclusive means small, poorly fitted or top-dose-only effect; inactive means no such curve, though single readings can be large or run the other way.
Potency means the concentration at half of the fitted maximal effect.

This test in a line: qHTS to identify inhibitors of the type 1 interferon - major histocompatibility complex class I in skeletal muscle: primary screen against the NCATS Mechanism Interrogation Plate v5.0 (MIPE) Libary (AID 1347411). Further: nearly all actives have a fitted effect of over 65% in size.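 On activity change, negative = inhibition: plate controls were vehicle for no effect and reference inhibitor for full effect.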 The conditions noted are these: iHSKM cells + IFN-b, HiBiT-tagged MHC-I luminescence, 24 h; series mostly up to 45.8 µM; activity change, negative = inhibition: at the top concentration. Summed up: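 IFN-beta-driven (4 ng/ml) HLA-B-HiBit expression in CRISPR-tagged C25cl48 myoblasts; compounds 11-pt, 1:3, max 46 uM, 24 hr exposure; lytic NanoLuc complementation luminescence.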
(qHTS replaces the single test concentration by a dilution series.)
In the case of `Cc1c(NC(=O)c2cc3c(s2)CCCC3)cccc1-c1cn(C)c(=O)c(Nc2ccc(C3C(=O)N(C)CCN3C)cc2)n1` (stereo not given), the “activity change, negative = inhibition” value is -16.6%.
On to `C=CC(=O)Nc1ccc2ncnc(Nc3cccc(Br)c3)c2c1`, for which the Potency is 11700 nM (active).
On to `CN1CC[C@@H](c2c(O)cc(O)c3c(=O)cc(-c4ccc(C(F)(F)F)cc4Cl)oc23)[C@@H]1CO`, for which the Potency is 13100 nM (active).
Take `COC(=O)N1CC2(CC2)C[C@H](C(=O)NO)[C@H]1C(=O)N1CCN(c2ccccc2)CC1`: the “activity change, negative = inhibition” value was 8.38%.
As for `COc1c(C)cc(NC(=O)c2nn(Cc3ccc(F)cc3)c3c2CN(C(=O)c2ccc[nH]2)C[C@]3(C)C(N)=O)cc1C`, the activity change, negative = inhibition was -14.7% [at 8.44 µM].
Take `CC(/C=C/C(=O)NO)=C\[C@@H](C)C(=O)c1ccc(N(C)C)cc1`: the Potency was 2080 nM (active).
In the case of `Cn1cc(-c2cnn3c(N)c(Br)c(C4CCCNC4)nc23)cn1` (stereo not given), the “activity change, negative = inhibition” value was -70.8%.
The same measure, in the same setting: for `COc1ccc(-n2c(SCCCN3C(=O)c4cccc5cccc(c45)C3=O)nnc2-c2ccncc2)cc1` the value was -26.7%.
Same read-out and setting: for `CC(C)NC(=O)N1CC[C@H](N=C2Nc3cc(F)ccc3N(CC(F)F)c3ccc(Cl)cc32)C1` the value was -19.9% [at 8.44 µM].
For `CCNC(=O)C#Cc1ccc2c(C(=Nc3ccc(CN(C)C)cc3)c3ccccc3)c(O)[nH]c2c1`, the Potency was 4040 nM (active).
Turning to `O=C(NCCCNc1nc(Nc2cccc(CN3CCOCC3)c2)ncc1C1CC1)C1CCC1`, the “activity change, negative = inhibition” value is -27.1%.
On the same count and under the same terms, the result for `CCOC(=O)[C@@]1(CCCCCCOc2ccc(Cl)cc2)CO1` reads -11.5%.
`Cc1ccc(C(=O)Nc2ccc(CN3CCN(C)CC3)c(C(F)(F)F)c2)cc1C#Cc1cnc2[nH]ncc2c1`: the Potency was 117 nM (active).
Still for that read-out and setting: the result for `C=CCNC1=C2C[C@@H](C)C[C@H](OC)[C@H](O)[C@@H](C)/C=C(\C)[C@H](OC(N)=O)[C@@H](OC)/C=C\C=C(/C)C(=O)NC(=CC1=O)C2=O` reads 829 nM (active).
On to `Cc1cnc(-c2ccccc2C(C)C)nc1NCc1ccc(-n2ccnn2)cc1`, for which the “activity change, negative = inhibition” value is -20.6%.
Still for that read-out and setting: the result for `C[C@@H]1CN(CC(=O)N2CC(C)(C)c3ncc(Cc4ccc(F)cc4)cc32)[C@@H](CN2CCOC[C@H]2C)CN1` reads 40.9%; that for `C[C@H](CN(C)C)Oc1nc(Nc2cc3cccc(Cl)c3cn2)cnc1C#N`, -24%.
On the same count and under the same terms, the result for `Cn1ncnc1[C@H]1c2n[nH]c(=O)c3cc(F)cc(c23)N[C@@H]1c1ccc(F)cc1` reads -25.5%.
Still for that read-out and setting: for `CC(C)(CNC(=O)c1cccc(-c2noc(C(F)(F)F)n2)c1)c1coc(-c2ccccc2)n1` the value was -17.4%; for `COc1cc(OC)c2c(=O)[nH]c(-c3cc(C)c(OCCO)c(C)c3)nc2c1`, -15.8%.
For the compound `Cc1cccc(CC(=O)N2CCc3c2ccc(-c2cn(C)c4ncnc(N)c24)c3F)n1`, the “activity change, negative = inhibition” value is -45.7%.
Still for that read-out and setting: the result for `CCn1c(N)c(C(=O)NC)c(=O)c2ccc(C#CC(C)(O)COC)nc21` (stereo not given) reads -38.4%; that for `Cn1cc(-c2ccc3c(c2)CCN3C(=O)Cc2cccc(C(F)(F)F)c2)c2c(N)ncnc21`, -55.7%.
Consider `CC[C@@H](C)Nc1cc(C(=O)NC2CC3CC[C@@H](C2)N3c2ccc(C(=O)C3CC3)cn2)c(C)cc1C(N)=O` (stereo not given in full), for which the Potency is 117 nM (active).
On to `C[C@@H]1COCCN1c1cc(=O)n2c(n1)N(Cc1cncc(Cl)c1)[C@H](C(F)(F)F)CC2`, for which the “activity change, negative = inhibition” value was -6.81%.
